Source: PMC5540273 (PLoS ONE, 2017)

Tests used:
Conditions in all cases: concentration: 1 μM, replicates: in singlicate; n = 1
TLK2 = test system: TLK2
TNIK = test system: TNIK
TNK1 = test system: TNK1
TNK2 = test system: TNK2
TNNI3K = test system: TNNI3K
TRKA = test system: T1, TRKA
T1 construct: gene NTRK1

TRKB = test system: TRKB
TRKC = test system: T2, TRKC
T2 construct: gene NTRK3

TRPM6 = test system: TRPM6
TSSK1B = test system: TSSK1B
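Note: KINOMEscan kinase panel screen.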

SMILES	%Inh (TLK2)	%Inh (TNIK)	%Inh (TNK1)	%Inh (TNK2)	%Inh (TNNI3K)	%Inh (TRKA)	%Inh (TRKB)	%Inh (TRKC)	%Inh (TRPM6)	%Inh (TSSK1B)
c1ccc(-c2n[nH]cc2-c2ccnc3ccccc23)nc1 [GW271431]	0%	32%	10%	19%	12%	35%	0%	0%	29%	11%
COc1ccc(Nc2nccc(N3CCC(NC(=O)Nc4cc(C)ccc4C)C3)n2)cc1 (centres unmarked) [GSK1379741]	0%	0%	0%	9%	0%	0%	0%	22%	32%	13%
O=c1cc(N2CCOCC2)nc2n(Cc3cccc4ccccc34)ccn12 [GSK2333389]	0%	0%	0%	6%	0%	0%	0%	19%	2%	13%
O=C1NC(=O)C(N2CCc3ccccc32)=C1c1cccc(Cl)c1 [SB-408010]	0%	0%	0%	0%	0%	12%	0%	0%	21%	22%
COc1ccc(CNC(=O)NC2CCN(c3ccnc(Nc4ccc(OC)cc4)n3)C2)cc1 (centres unmarked) [GSK1379727]	0%	0%	0%	12%	0%	0%	0%	47%	0%	13%
